# From PubChem BioAssay (EPA / NIEHS)
# Records with an inconclusive call do not appear. The source made the active and inactive calls. How the source made its calls: active means hit-call score of the fitted dose curve at least 0.9, where 1 is the maximum; inconclusive means response in the unintended direction; inactive means score below 0.9.
# What was measured:
# [1] = target: human Thromboxane A2 Receptor (TXA2), TBXA2R (gene 6915) (UniProt P21731); test: NVS_GPCR_hTXA2: NovaScreen (NVS) G Protein-Coupled Receptor Assay for human Thromboxane A2 Receptor (TXA2) (AID 2283282);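 further: actives reduce bound radioligand signal relative to DMSO baseline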
# Method in brief: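 Cell-free radioligand binding with human platelet-derived receptor; 1 h after dosing, filter-based scintillation counting, loss of signal vs DMSO. Primary screen in duplicate at 25 uM.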
# [2] = target: D(1A) dopamine receptor (Homo sapiens) (UniProt P21728); test: NVS_GPCR_hDRD1: NovaScreen (NVS) G Protein-Coupled Receptor Assay for human Dopamine Receptor D1 (DRD1) (AID 2283269)
# Method in brief: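 Cell-free competition with radioligand, filter-trapped and scintillation-counted 1 h post-dose, using HEK293-derived human D1 preparation. Duplicate single-point testing at 25 uM first, then concentration series for actives; DMSO served as baseline, loss-of-signal scored.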
# [3] = target: mouse Cholecystokinin, CCK1 Receptor (CCKA), Cckar (gene 12425) (UniProt O08786); test: NVS_GPCR_mCCKAPeripheral: NovaScreen (NVS) G Protein-Coupled Receptor Assay for mouse Cholecystokinin, CCK1 Receptor (CCKA) (AID 2283285)
# Method in brief: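 Radioligand competitive displacement on mouse pancreatic membranes, 2 h incubation; filter-based scintillation counting, loss of signal versus DMSO. Single-concentration screen at 25 uM in duplicate, actives retested in concentration-response up to 50 uM.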
# [4] = target: human Histamine 1 Receptor (H1), HRH1 (gene 3269) (UniProt P35367); test: NVS_GPCR_hH1: NovaScreen (NVS) G Protein-Coupled Receptor Assay for human Histamine 1 Receptor (H1) (AID 2283268)
# Method in brief: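 Cell-free radioligand displacement at human H1 receptor, 1 h, filter scintillation counting; primary screen 25 uM in duplicate, hits in concentration series; loss of binding fitted vs DMSO.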
# [5] = target: Muscarinic acetylcholine receptor M1 (Homo sapiens) (UniProt P11229); test: NVS_GPCR_hM1: NovaScreen (NVS) G Protein-Coupled Receptor Assay for human Muscarinic, M1 Receptor (AID 2283270)
# Method in brief: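 Cell-free radioligand displacement using membrane protein extracted from CHO cells, read by filter-based scintillation counting 1 h after dosing. Loss of bound signal fitted versus DMSO; primary screen single concentration 25 uM in duplicate, actives followed by concentration series.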
# [6] = target: human Leukotriene B4 Receptor 1 (LTB4-BLT1), LTB4R (gene 1241) (UniProt Q15722); test: NVS_GPCR_hLTB4_BLT1: NovaScreen (NVS) G Protein-Coupled Receptor Assay for human Leukotriene B4 Receptor 1 (LTB4-BLT1) (AID 2283271)
# Method in brief: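 Radioligand displacement binding on receptor extracted from human neutrophils, cell-free, 1 h after dosing; filter-based scintillation counting. Primary screen in duplicate at 25 uM, actives retested in concentration-response up to 50 uM; loss of signal versus DMSO.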
# [7] = target: Muscarinic acetylcholine receptor M3 (Homo sapiens) (UniProt P20309); test: NVS_GPCR_hM3: NovaScreen (NVS) G Protein-Coupled Receptor Assay for human Muscarinic, M3 Receptor (AID 2283272)
# Method in brief: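 Radioligand displacement binding on human M3 receptor in CHO-derived membranes, 1 h incubation, filter-based scintillation counting. Primary screen in duplicate at 25 uM; actives followed up in concentration series; loss of signal versus DMSO.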
# [8] = target: Muscarinic acetylcholine receptor M2 (Homo sapiens) (UniProt P08172); test: NVS_GPCR_hM2: NovaScreen (NVS) G Protein-Coupled Receptor Assay for human Muscarinic, M2 Receptor (AID 2283273)
# Method in brief: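 CHO membrane prep, radioligand + test compound, 1 h; filtration, scintillation count. Screen 25 uM duplicate → conc. series for actives. Readout: decrease in binding vs DMSO control.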
# [9] = target: human Opioid Receptor Delta 1 (Opiate D1), OPRD1 (gene 4985) (UniProt P41143); test: NVS_GPCR_hOpiate_D1: NovaScreen (NVS) G Protein-Coupled Receptor Assay for human Opioid Receptor Delta 1 (Opiate D1) (AID 2283280)
# Method in brief: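 Radioligand displacement on membranes from CHO cells expressing the receptor, read by filter scintillation counting 1 h after dosing. Duplicate single-point screen at 25 uM, then concentration series for actives; loss of signal versus DMSO.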
# [10] = target: rat Adrenergic, Alpha 1, Non-selective Receptor (Adra1), Adra1a (gene 29412) (UniProt P43140); test: NVS_GPCR_rAdra1_NonSelective: NovaScreen (NVS) G Protein-Coupled Receptor Assay for rat Adrenergic, Alpha 1, Non-selective Receptor (Adra1) (AID 2283289)
# Method in brief: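 Rat forebrain membranes; radioligand displacement read by filter-based scintillation counting 1 h after dosing. Primary screen in duplicate at 25 uM; hits (e.g. ≥30% inhibition) rerun as concentration–response to 50 uM max. Fitted versus DMSO.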
# [11] = target: human Opioid Receptor Mu (Opiate Mu), OPRM1 (gene 4988) (UniProt P35372); test: NVS_GPCR_hOpiate_mu: NovaScreen (NVS) G Protein-Coupled Receptor Assay for human Opioid Receptor Mu (Opiate Mu) (AID 2283290);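 further: hits lower bound tracer signal versus DMSO meaning displacement of the ligand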
# Method in brief: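 Primary screen in duplicate at 25 uM, with actives followed in concentration series. CHO-derived receptor membranes, cell-free; bound radioligand read by scintillation counting after filtration at 2.5 h, decrease scored against DMSO.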
# [12] = target: guinea pig Bradykinin Receptor B2 (BK2), BDKRB2 (gene 100135486) (UniProt O70526); test: NVS_GPCR_gBK2: NovaScreen (NVS) G Protein-Coupled Receptor Assay for guinea pig Bradykinin Receptor B2 (BK2) (AID 2283292)
# Method in brief: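 Radioligand displacement on guinea pig ileum membranes for 1 h, read by filter-based scintillation counting; loss of signal relative to DMSO. Compounds were screened in duplicate at 25 uM, and those passing the threshold were retested in concentration-response up to 50 uM.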
# [13] = target: mouse Cholecystokinin, CCK2 Receptor (CCKB), Cckbr (gene 12426) (UniProt P56481); test: NVS_GPCR_mCKKBCentral: NovaScreen (NVS) G Protein-Coupled Receptor Assay for mouse Cholecystokinin, CCK2 Receptor (CCKB) (AID 2283293)
# Method in brief: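 Radioligand displacement binding on mouse forebrain membranes, 2 h exposure, filter-based scintillation counting. Primary screen in duplicate at 25 uM; actives (e.g. ≥30% inhibition) retested in concentration-response up to 50 uM; loss of binding signal relative to DMSO.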
# human Opioid Receptor Mu (Opiate Mu), OPRM1 (gene 4988), sequence (P35372 whole entry, looked up): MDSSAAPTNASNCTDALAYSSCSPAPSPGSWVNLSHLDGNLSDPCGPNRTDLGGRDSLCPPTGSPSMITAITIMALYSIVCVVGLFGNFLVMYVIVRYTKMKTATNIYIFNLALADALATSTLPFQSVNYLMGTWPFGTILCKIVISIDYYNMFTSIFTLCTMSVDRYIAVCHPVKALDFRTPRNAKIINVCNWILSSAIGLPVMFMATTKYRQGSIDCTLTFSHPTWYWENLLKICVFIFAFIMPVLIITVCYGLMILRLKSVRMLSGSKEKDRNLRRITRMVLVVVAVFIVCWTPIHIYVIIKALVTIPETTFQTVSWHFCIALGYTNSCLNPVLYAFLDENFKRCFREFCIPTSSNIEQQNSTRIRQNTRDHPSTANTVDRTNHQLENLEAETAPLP
# rat Adrenergic, Alpha 1, Non-selective Receptor (Adra1), Adra1a (gene 29412), sequence (P43140 whole entry, looked up): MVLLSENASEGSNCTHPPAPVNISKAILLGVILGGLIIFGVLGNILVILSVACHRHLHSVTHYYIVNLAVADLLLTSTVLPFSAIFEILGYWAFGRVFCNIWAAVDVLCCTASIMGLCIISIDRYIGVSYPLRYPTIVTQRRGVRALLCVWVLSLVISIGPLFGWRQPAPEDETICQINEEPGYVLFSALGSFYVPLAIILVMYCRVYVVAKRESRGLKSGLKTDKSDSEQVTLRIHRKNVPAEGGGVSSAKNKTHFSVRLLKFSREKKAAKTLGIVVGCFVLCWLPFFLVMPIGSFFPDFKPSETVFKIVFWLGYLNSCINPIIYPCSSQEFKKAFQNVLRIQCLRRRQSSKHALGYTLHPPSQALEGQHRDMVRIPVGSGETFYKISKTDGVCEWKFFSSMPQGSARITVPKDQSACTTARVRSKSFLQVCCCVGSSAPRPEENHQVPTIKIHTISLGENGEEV
# human Thromboxane A2 Receptor (TXA2), TBXA2R (gene 6915), sequence (P21731 whole entry, looked up): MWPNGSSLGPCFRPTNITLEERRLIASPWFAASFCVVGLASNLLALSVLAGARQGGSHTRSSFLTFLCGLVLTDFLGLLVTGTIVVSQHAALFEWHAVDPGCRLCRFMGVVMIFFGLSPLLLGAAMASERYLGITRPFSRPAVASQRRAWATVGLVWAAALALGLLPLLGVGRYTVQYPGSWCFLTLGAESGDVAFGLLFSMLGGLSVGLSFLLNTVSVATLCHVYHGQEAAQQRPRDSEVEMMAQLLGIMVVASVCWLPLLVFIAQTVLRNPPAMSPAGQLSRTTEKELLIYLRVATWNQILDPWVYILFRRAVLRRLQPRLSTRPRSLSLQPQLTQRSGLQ
# D(1A) dopamine receptor (Homo sapiens), sequence (P21728 whole entry, looked up): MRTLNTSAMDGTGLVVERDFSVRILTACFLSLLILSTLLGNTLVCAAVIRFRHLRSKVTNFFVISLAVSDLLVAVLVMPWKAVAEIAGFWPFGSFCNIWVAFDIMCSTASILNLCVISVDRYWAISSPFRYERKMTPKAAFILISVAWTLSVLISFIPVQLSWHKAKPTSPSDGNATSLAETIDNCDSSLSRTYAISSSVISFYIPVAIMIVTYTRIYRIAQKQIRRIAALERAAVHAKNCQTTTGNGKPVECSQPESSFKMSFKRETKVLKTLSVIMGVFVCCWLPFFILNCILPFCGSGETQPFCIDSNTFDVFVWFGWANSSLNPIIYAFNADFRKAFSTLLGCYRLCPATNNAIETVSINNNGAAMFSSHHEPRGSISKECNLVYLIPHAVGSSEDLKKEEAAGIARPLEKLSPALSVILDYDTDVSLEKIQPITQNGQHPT
# Muscarinic acetylcholine receptor M3 (Homo sapiens), sequence (P20309 whole entry, looked up): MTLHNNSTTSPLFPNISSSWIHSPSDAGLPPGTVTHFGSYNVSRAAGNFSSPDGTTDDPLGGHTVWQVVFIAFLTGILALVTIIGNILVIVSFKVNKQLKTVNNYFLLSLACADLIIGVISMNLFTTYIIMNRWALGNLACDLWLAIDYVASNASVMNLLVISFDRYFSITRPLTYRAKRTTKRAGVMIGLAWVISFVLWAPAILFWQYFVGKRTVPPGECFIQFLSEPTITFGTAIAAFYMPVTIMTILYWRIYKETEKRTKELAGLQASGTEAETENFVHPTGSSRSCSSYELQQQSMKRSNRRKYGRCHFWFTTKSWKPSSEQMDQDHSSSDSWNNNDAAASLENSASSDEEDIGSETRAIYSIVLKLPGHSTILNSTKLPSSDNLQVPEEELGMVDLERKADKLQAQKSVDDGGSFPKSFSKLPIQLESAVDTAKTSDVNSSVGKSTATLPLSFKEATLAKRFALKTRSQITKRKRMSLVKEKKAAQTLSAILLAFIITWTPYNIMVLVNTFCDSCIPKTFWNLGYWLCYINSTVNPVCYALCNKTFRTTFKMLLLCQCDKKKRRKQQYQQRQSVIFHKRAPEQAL
# mouse Cholecystokinin, CCK1 Receptor (CCKA), Cckar (gene 12425), sequence (O08786 whole entry, looked up): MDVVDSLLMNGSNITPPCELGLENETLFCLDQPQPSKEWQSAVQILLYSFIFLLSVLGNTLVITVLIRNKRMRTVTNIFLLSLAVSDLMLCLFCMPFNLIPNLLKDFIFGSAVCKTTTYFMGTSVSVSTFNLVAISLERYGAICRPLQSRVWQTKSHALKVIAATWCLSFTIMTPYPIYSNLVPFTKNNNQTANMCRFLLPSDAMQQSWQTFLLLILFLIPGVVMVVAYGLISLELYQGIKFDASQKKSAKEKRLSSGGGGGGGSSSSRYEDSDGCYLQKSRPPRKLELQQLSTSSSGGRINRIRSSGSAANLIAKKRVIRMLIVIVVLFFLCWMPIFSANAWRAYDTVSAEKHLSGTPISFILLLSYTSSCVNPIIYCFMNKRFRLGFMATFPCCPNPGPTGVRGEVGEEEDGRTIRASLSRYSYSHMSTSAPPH
# human Opioid Receptor Delta 1 (Opiate D1), OPRD1 (gene 4985), sequence (P41143 whole entry, looked up): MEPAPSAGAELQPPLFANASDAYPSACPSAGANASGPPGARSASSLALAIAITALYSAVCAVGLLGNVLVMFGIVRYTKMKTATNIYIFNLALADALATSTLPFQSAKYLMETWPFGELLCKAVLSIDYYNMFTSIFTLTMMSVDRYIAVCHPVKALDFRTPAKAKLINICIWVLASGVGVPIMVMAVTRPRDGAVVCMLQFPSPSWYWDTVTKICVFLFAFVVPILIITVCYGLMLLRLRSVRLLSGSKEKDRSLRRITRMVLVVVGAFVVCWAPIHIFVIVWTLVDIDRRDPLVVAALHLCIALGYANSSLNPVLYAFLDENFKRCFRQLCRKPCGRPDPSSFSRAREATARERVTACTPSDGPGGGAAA
# human Leukotriene B4 Receptor 1 (LTB4-BLT1), LTB4R (gene 1241), sequence (Q15722 whole entry, looked up): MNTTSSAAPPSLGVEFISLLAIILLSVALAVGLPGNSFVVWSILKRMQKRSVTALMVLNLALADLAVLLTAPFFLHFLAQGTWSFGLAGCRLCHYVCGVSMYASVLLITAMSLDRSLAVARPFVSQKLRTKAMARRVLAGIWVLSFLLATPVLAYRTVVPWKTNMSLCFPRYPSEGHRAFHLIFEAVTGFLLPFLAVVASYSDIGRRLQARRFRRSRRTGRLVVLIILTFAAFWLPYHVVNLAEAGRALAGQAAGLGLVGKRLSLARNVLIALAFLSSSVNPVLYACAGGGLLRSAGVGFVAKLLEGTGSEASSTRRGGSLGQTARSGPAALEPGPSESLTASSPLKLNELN
# human Histamine 1 Receptor (H1), HRH1 (gene 3269), sequence (P35367 whole entry, looked up): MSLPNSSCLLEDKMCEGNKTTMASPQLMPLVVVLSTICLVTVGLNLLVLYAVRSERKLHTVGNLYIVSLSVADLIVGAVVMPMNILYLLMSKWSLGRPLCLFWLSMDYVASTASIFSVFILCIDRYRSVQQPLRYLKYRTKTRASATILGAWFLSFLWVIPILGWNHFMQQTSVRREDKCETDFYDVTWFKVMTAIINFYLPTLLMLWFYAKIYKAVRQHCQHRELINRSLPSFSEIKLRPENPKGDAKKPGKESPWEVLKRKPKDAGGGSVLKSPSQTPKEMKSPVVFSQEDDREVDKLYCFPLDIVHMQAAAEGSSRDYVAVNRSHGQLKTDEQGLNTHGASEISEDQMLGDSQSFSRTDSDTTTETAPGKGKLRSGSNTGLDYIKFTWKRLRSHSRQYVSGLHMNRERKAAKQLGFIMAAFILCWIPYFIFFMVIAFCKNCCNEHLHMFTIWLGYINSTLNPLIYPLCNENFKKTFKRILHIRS
# Muscarinic acetylcholine receptor M2 (Homo sapiens), sequence (P08172 whole entry, looked up): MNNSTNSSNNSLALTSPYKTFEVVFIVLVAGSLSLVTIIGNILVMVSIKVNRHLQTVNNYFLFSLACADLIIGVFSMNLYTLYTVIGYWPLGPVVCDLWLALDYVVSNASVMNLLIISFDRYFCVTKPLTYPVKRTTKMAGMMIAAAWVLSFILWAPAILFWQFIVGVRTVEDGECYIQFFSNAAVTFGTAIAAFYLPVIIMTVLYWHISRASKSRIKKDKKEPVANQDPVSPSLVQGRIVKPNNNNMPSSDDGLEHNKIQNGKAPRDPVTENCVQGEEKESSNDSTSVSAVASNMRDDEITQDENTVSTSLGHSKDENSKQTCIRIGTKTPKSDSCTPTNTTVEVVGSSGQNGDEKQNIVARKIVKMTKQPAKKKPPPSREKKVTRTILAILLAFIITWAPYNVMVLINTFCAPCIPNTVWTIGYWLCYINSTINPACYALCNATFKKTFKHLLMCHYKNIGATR
# Muscarinic acetylcholine receptor M1 (Homo sapiens), sequence (P11229 whole entry, looked up): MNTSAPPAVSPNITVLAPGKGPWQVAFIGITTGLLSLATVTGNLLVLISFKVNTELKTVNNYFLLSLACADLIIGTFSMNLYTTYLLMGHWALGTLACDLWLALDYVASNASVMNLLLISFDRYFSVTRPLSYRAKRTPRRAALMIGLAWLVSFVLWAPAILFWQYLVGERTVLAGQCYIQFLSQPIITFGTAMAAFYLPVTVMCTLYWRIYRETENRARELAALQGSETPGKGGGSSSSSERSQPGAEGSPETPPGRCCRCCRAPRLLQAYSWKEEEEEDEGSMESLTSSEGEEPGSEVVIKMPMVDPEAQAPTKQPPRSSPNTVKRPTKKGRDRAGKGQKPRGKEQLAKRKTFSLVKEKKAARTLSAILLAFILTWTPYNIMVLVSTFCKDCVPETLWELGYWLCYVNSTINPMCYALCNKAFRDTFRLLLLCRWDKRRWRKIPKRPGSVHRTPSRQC
smiles,measurement,setting,value
O=C(O)c1cc(N=Nc2ccc(S(=O)(=O)Nc3ccccn3)cc2)ccc1O,AC50,[1],9.98 µM (active)
O=C(OC[C@H]1O[C@@H](OC(=O)c2cc(O)c(O)c(OC(=O)c3cc(O)c(O)c(O)c3)c2)[C@H](OC(=O)c2cc(O)c(O)c(OC(=O)c3cc(O)c(O)c(O)c3)c2)[C@@H](OC(=O)c2cc(O)c(O)c(OC(=O)c3cc(O)c(O)c(O)c3)c2)[C@@H]1OC(=O)c1cc(O)c(O)c(OC(=O)c2cc(O)c(O)c(O)c2)c1)c1cc(O)c(O)c(OC(=O)c2cc(O)c(O)c(O)c2)c1,outcome,[2],inactive
same,outcome,[1],inactive
same,AC50,[3],12 µM (active)
COc1cccc(-c2ccc(/C=C\CN3CCCCCC3)cc2Cl)c1,AC50,[4],11.1 µM (active)
same,AC50,[2],12.6 µM (active)
same,AC50,[5],5.57 µM (active)
same,AC50,[6],14.5 µM (active)
same,AC50,[7],2.41 µM (active)
same,AC50,[8],0.427 µM (active)
same,AC50,[9],15.5 µM (active)
same,AC50,[10],15.2 µM (active)
same,AC50,[11],12.3 µM (active)
COCCOc1cc2cc(C(=O)NC3CCN(C(C)C)CC3)n(CC(=O)Nc3ccc(Cl)cn3)c2cn1,outcome,[12],inactive
CCCCCCc1ccc(O)cc1O,AC50,[1],5.72 µM (active)
same,outcome,[11],inactive
CC(C)=CCCC(C)CCO (stereo not given),outcome,[11],inactive
CCn1nc(Cc2ccccc2)cc1C1CCN(C[C@H]2C[C@H](N(C)[C@@H](C(=O)O)C(C)C)C[C@@H]2c2cccc(F)c2)CC1,AC50,[11],8.81 µM (active)
Nc1ccc(Nc2ccccc2)cc1,AC50,[2],17.6 µM (active)
same,AC50,[7],25 µM (active)
same,AC50,[8],25 µM (active)
same,AC50,[10],32.3 µM (active)
CCc1cc(SCc2sc(-c3ccc(C(F)(F)F)cc3)nc2CN2CCN(c3ccc(OC)cc3)CC2)ccc1OCC(=O)O,AC50,[4],25 µM (active)
same,AC50,[2],11.5 µM (active)
same,AC50,[6],37.3 µM (active)
same,AC50,[9],7.88 µM (active)
same,AC50,[3],7.03 µM (active)
same,outcome,[10],inactive
same,AC50,[11],4.54 µM (active)
same,AC50,[13],35.3 µM (active)
